Screening data from PubChem BioAssay.
RECQ1 inh-1: qHTS Assay for Inhibitors of RecQ-Like Dna Helicase 1 (RECQ1). ATP-dependent DNA helicase Q1 (Homo sapiens), P46063. RECQ1 DNA unwinding, red fluorescence kinetic read. Potency, µM (top dose mostly 57.3 µM), for the others: at the top dose activity, negative = inhibition, usual class: inhibitors. 240,000 compounds, 0.54% hits. AID 2549, 2010;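 also: plate controls were vehicle for no effect and no enzyme for full effect; nearly all actives have a fitted effect of over 30% in size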
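50 nM RECQ1T1 preincubated 15 min with compound in Tris pH 8.0 buffer with MgCl2, DTT, Tween-20 and 2.5 ug/ml poly(dI-dC); started with 200 nM TAMRA/BHQ-2 forked duplex and 2 mM ATP. Unwinding read as fluorescence (525/598 nm), two reads 2 h apart.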
WRN helicase inh: qHTS for Inhibitors of WRN Helicase; Bifunctional 3'-5' exonuclease/ATP-dependent helicase WRN (Homo sapiens), Q14191; WRN helicase unwinding, fluorescent forked duplex, kinetic; Potency, µM (titrated, usually from 114 µM), without a hit: at the highest dose activity change, negative = inhibition, hits mostly inhibitors; 360,000 compounds, 0.46% hits; AID 651768, 2012; also: nearly all actives have a fitted effect of over 55% in size
Target sequence (Q14191 whole entry, looked up): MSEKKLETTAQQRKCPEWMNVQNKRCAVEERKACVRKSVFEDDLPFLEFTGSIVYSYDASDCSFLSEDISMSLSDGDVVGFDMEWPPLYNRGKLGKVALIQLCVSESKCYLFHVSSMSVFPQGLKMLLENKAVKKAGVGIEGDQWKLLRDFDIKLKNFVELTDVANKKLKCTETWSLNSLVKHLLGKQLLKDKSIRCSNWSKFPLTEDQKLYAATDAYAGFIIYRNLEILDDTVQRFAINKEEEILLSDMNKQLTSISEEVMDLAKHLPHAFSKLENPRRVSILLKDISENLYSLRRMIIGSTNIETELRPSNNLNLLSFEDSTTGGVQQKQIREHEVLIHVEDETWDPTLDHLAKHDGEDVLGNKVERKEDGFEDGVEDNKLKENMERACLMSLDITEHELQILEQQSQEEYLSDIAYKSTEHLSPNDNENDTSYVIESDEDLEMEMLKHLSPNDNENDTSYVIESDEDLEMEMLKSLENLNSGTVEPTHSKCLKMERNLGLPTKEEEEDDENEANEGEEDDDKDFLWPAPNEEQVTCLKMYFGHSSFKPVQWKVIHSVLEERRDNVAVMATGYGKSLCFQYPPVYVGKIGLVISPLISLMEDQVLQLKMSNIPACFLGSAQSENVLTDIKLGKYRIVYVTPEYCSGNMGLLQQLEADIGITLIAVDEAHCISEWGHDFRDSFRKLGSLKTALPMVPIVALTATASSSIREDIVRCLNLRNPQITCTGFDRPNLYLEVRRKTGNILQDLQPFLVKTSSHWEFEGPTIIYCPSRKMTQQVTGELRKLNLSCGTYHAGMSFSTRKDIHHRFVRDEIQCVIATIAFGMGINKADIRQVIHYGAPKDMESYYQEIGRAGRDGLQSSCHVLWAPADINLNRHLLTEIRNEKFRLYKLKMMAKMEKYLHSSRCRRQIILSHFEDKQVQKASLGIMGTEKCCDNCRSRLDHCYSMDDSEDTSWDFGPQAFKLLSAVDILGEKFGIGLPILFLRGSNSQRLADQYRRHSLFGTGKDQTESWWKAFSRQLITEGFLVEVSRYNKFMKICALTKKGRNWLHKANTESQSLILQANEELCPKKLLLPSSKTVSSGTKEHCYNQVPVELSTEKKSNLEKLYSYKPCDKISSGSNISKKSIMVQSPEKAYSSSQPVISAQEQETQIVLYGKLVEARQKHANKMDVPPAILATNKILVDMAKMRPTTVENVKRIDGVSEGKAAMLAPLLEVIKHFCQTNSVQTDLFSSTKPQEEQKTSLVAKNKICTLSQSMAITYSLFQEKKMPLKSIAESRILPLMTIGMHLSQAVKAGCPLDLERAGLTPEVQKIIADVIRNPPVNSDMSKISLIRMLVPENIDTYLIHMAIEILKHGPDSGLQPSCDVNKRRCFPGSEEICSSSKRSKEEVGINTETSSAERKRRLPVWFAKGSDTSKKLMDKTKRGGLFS
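Primary qHTS, 1536-well format. 20 nM WRN + compound, 15 min RT; start with 100 nM forked fluorophore/quencher duplex, 2 mM ATP (final); kinetic read ex 525/em 598 nm.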
TRb-SRC2 inh: qHTS for Inhibitors of the Interaction of Thyroid Hormone Receptor and Steroid Receptor Coregulator 2; TRbeta-SRC2 peptide binding, fluorescence polarization; receptor liganded with 1 µM T3; Potency, µM (highest dose often 106 µM), inactives show top-dose activity change, negative = inhibition, hits mostly inhibitors; 280,000 compounds, 0.065% hits;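 also: plate controls were bound peptide for no effect and peptide without receptor for full effect; nearly all actives have a fitted effect of over 50% in size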
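Human TRb LBD (0.6 uM) plus Texas Red-labeled SRC2 peptide (20 nM), 1uM T3, 5% DMSO, 5 hr at ambient temperature. Decreased polarization (555/632 nm) flags inhibition; data normalized to free and bound peptide controls.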
TR SRC2 fluor cs: Total Fluorescence Counterscreen for Inhibitors of the Interaction of Thyroid Hormone Receptor and Steroid Receptor Coregulator 2 | TRb/SRC2 Texas Red total fluorescence interference | Potency, µM (titrated, usually from 106 µM), for the others: top-dose fluorescence change, negative = quenching | 280,000 compounds, 0.29% hits | AID 1479, 2009; active = well fitted curve in either direction with a large enough effect; inconclusive = small, poorly fitted or top-dose-only effect
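Flags fluorescent or light-absorbing compounds by total fluorescence, S + 2P, at 555 nm excitation and 632 nm emission. Mixture: 20 nM Texas Red SRC2 peptide, 0.6 uM human TRb LBD, 1 uM T3, 5% DMSO; compound exposure 5 h at ambient temperature.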
APE1 inh: qHTS Assay for Inhibitors of the Human Apurinic/apyrimidinic Endonuclease 1 (APE1). 350,000 compounds, 0.35% hits. AID 2517, 2012. recombinant APE1, TAMRA/BHQ-2 abasic DNA cleavage fluorescence. DNA repair nuclease/redox regulator APEX1 (Homo sapiens), P27695. Potency, µM (titrated, usually from 65.8 µM), inactives show top-dose activity change, negative = inhibition, actives largely listed as inhibitors;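 also: plate controls were vehicle for no effect and reference inhibitor for full effect; nearly all actives have a fitted effect of over 55% in size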
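0.75 nM APE1 + cpd, 15 min RT; start w/ 50 nM TAMRA/BHQ-2 THF-abasic dsDNA; kinetic fluor 525/598 nm ×3 reads @60 s; Δ(read3−read1); normalized to DMSO and NSC13755 control wells.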
BLM inh: qHTS Assay for Inhibitors of Bloom's syndrome helicase (BLM); 350,000 compounds, 0.2% hits; RecQ-like DNA helicase BLM (Homo sapiens), P54132; Potency, µM (top dose mostly 56.1 µM), without a hit: top-dose activity change, negative = inhibition, usual class: inhibitors; recombinant BLM DNA unwinding, fluorescence dequenching;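 also: plate controls were vehicle for no effect and no enzyme for full effect; nearly all actives have a fitted effect of over 35% in size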
RECQ1 inh conf: Confirmation qHTS Assay for Inhibitors of RecQ-Like Dna Helicase 1 (RECQ1) | shares compounds with RECQ1 inh-1 | RECQ1 helicase DNA unwinding, fluorescence | Potency, µM (titrated, usually from 229 µM), for the others: top-dose activity change, negative = inhibition, actives largely listed as inhibitors | 610 compounds, 28% hits; also: nearly all actives have a fitted effect of over 45% in size
RECQ1 ADP FP: Counterscreen for RECQ1 Inhibitors: ADP Fluorescence Polarization Displacement Assay; shares compounds with RECQ1 inh-1; ADP fluorescence polarization displacement counterscreen; Potency, µM (series often up to 228 µM), for inactives: top-dose activity change, negative = inhibition, most hits filed as inhibitors; 530 compounds, 27% hits; AID 2711, 2010; also: nearly all actives have a fitted effect of over 45% in size
RECQ1 inh-2: Confirmation qHTS Assay for Inhibitors of RecQ-Like Dna Helicase 1 (RECQ1) - Round 2 Cherry Picks; 1,100 compounds, 15% hits; shares compounds with RECQ1 inh-1; Potency, µM (top dose mostly 119 µM), for inactives: at the highest dose activity, negative = inhibition, hits mostly inhibitors; recombinant RECQ1 DNA unwinding, red fluorescence; AID 504841, 2011; also: nearly all actives have a fitted effect of over 50% in size
* marks the source's active call; other numbers are inactive results; i = inactive; ? = inconclusive; / = no result shown; [ ] = another dose, or the depositor's remark. Only some compounds are listed: those with a hit (about 0.91% of all), similar ones and a draw of the others. Unless noted, calls follow the shape of the dose curve; as a rule, active = well fitted curve in the direction sought with a large enough effect; inconclusive = small, poorly fitted or top-dose-only effect, or another doubt; inactive = no such curve, though single readings can be large; an effect the other way counts as inactive or inconclusive. Unless noted, % is scaled to controls: 0 for no effect and ±100 for the full control effect; potency is read from the fitted curve at half-maximal effect.

SMILES	RECQ1 inh-1	WRN helicase inh	TRb-SRC2 inh	TR SRC2 fluor cs	APE1 inh	BLM inh	RECQ1 inh-2	others
O=C(CSc1ncnc2scc(-c3ccccc3)c12)N1CCN(Cc2ccc3c(c2)OCO3)CC1	13µM*	-10%	4%	45µM*[fluorescent]	0%	-17%	-24%	RECQ1 inh conf=?
CCc1cc(C(=O)Cc2cnn(-c3ccccc3)c2)c(O)cc1O	1%	-14%	-5%	1%	0%	-12%	/
O=C(O)CC(SCC(=O)Nc1ccc(S(=O)(=O)N2CCCC2)cc1)C(=O)O (stereo unspecified)	i	-8%	-2%	0%	-7%	1%	/	RECQ1 inh conf=2%;RECQ1 ADP FP=-9%
CC(NC(=O)/C(=C/c1cccc([N+](=O)[O-])c1)NC(=O)c1ccco1)C(=O)O (stereo unspecified)	-11%	-16%	-1%	?	21%	2%	/	RECQ1 inh conf=0%;RECQ1 ADP FP=8%
CC1CCc2c(sc(NC(=O)c3ccco3)c2C(=O)O)C1 (stereo unspecified)	/	?	/	/	86%	-1%	/
COC(=O)c1cccc(C)c1S(=O)(=O)NC(=O)Nc1nc(OCC(F)(F)F)nc(N(C)C)n1	/	/	-3%[201 µM]	-1%[201 µM]	/	/	/
NC(=O)C1CCN(c2nc(-c3cccc4ccccc34)cs2)CC1	/	/	/	/	-16%	/	/
O=C(NCCn1cc(SCc2ccccc2F)c2ccccc21)c1cccs1	/	/	16%	-2%	/	-13%	/
Cc1cc(C(=O)COC(=O)c2cccn2C)c(C)n1Cc1ccco1	?	-3%	-2%	-2%	?	-18%	-18%
Cc1nnc(NC(=O)C2CCN(S(=O)(=O)c3cc([N+](=O)[O-])ccc3Cl)CC2)o1	/	7%	/	/	-7%	/	/
O=C1CCC(c2ccccc2)c2ccccc21 (stereo unspecified)	/	5%	/	/	/	/	/
Cc1ccc(S(=O)(=O)n2nc(-c3ccccc3)nc2NCc2ccc(Cl)cc2)cc1	/	/	-3%	-1%	/	-12%	/
CN1/C(=C\C(=O)COC(=O)CNC(=O)c2ccc3ccccc3c2)C(C)(C)c2ccccc21	35µM*	-19%	5%	5%	6%	-7%	56µM*
Cc1ccc(-n2cccc2C(=O)NS(=O)(=O)c2ccc(C)cc2)cc1	?	0%	-5%	1%	1%	-5%	?
Cc1ccc(CNC(=O)CN2N=C(c3ccc(C)cc3)CCC2=O)cc1	/	/	-7%	0%	/	-7%	/
CCCC(=O)c1ccc(OC(=O)c2c(-c3ccccc3Cl)noc2C)cc1	/	/	7%	-5%	/	-7%	/
Clc1nc(Nc2ccc(N3CCOCC3)cc2)c2ccccc2n1	14%	-7%	4%	-1%	0%	-14%	/
O=C(/C=C/c1ccco1)NCC(=O)N/N=C/c1ccc([N+](=O)[O-])cc1	-11%	-4%[11.6 µM]	0%	0%	-8%	-13%	/
O=S(=O)(O)c1cc(S(=O)(=O)O)c2c(N=Nc3ccccc3)c(O)ccc2c1	/	/	0%[201 µM]	-14%[201 µM]	/	/	/
O=S(=O)(c1ccccc1)c1nc(NC2CC2)sc1Cl	40µM*	3%	6%	0%	17%	-2%	-5%
CCOc1ccccc1Nc1nnc(SCC(=O)NC(Cc2c[nH]c3ccccc23)C(=O)O)s1 (stereo unspecified)	0%	-32%	0%	-1%	-1%	-11%	/	RECQ1 inh conf=-3%;RECQ1 ADP FP=?
CCC(c1nnnn1Cc1ccco1)N(Cc1cc2cc(C)cc(C)c2[nH]c1=O)CC1CCCO1 (stereo unspecified)	?	-20%	-13%	5%	-8%	-10%	-7%
CCc1ccc(NC(=O)COC(=O)c2ccc(Cl)c(S(=O)(=O)N3CCCCCC3)c2)cc1	?	-15%	-7%	-2%	8%	-6%	?
COc1ccccc1-c1csc(NC(=O)c2cc(-c3cccs3)nc3ccccc23)n1	?	-2%	6%	0%	15%	-15%	-13%
COc1ccc(-n2c(SCC(=O)Nc3nc(C)cs3)nnc2-c2ccoc2C)cc1	-18%	2%	-15%	-1%	-1%	2%	/	RECQ1 inh conf=-6%;RECQ1 ADP FP=9%
SMILES	RECQ1 inh-1	WRN helicase inh	TRb-SRC2 inh	TR SRC2 fluor cs	APE1 inh	BLM inh	RECQ1 inh-2	others
NS(=O)(=O)c1ccc(-c2ccc(C=C3C(=O)c4ccccc4C3=O)o2)cc1	/	-6%	/	/	33%	-3%	/
COc1ccc(NC(=O)C2CC(=O)N(CCc3ccc(Cl)cc3)C2)cc1 (stereo unspecified)	/	-9%	/	/	-11%	-3%	/
CCC(=O)N1CCc2cc(Br)cc(S(=O)(=O)N3CCC(C(=O)N(CC)CC)CC3)c21	/	/	5%	-12%	/	1%	/
CCN(CC)S(=O)(=O)c1ccc(C(=O)NC(=S)N(CCC#N)Cc2cccnc2)cc1	-4%	-3%	-1%	0%	2%	0%	/	RECQ1 inh conf=0%;RECQ1 ADP FP=1%
O=C(NCC1CCCO1)c1onc(CSc2cccc3ccccc23)c1C(=O)O (stereo unspecified)	-10%	-4%	-2%	1%	-1%	-1%	/	RECQ1 inh conf=5%;RECQ1 ADP FP=2%
COC(=O)CCC(=O)OC1(C)C(=O)C2=COC(c3ccc(OC)cc3)=CC2=C(Br)C1=O (stereo unspecified)	?	?	1%	0%	?	0%	56µM*
O=C(O)CCCC(=O)N1CCc2cc(S(=O)(=O)NCc3ccccc3)ccc21	-10%	5%	-3%	1%	9%	1%	/	RECQ1 inh conf=-8%;RECQ1 ADP FP=11%
COc1ccc(N2C(=O)CS(=O)C(c3ccccc3)C2=O)cc1 (stereo unspecified)	10%	-3%	3%	0%	-2%	-7%	/
Cc1ccc(C)n1-c1ccc(N2CCOCC2)nc1	?	-5%	5%	21%	-4%	-12%	-8%
